Screening results deposited in PubChem BioAssay by Sanford-Burnham Center for Chemical Genomics.
PPC-1+TRAIL kill: compounds killing PPC-1 cancer cells with TRAIL present, primary screen, TRAIL potentiator project, ATPLite luminescence, uHTS; cell killing (% activity), % at 4 µM or 5 µM; PPC-1 cells + TRAIL, ATPLite viability luminescence; hit rate 0.41% among 220,000;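 active = cell killing above 50% in the first pass at 4 µM, then a duplicate retest at 5 µM averaging 50% or more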
SENP8 block-1: SENP8 protease inhibitors, primary screen, biochemical, luminescence; purified SENP8, Z-RLRGG-aminoluciferin cleavage; Sentrin-specific protease 8 (Homo sapiens), Q96LD8; inhibition, % at 10 µM; hit rate 1.2% among 330,000; in the data active = inhibition above about 50%
Target sequence (Q96LD8 whole entry, looked up): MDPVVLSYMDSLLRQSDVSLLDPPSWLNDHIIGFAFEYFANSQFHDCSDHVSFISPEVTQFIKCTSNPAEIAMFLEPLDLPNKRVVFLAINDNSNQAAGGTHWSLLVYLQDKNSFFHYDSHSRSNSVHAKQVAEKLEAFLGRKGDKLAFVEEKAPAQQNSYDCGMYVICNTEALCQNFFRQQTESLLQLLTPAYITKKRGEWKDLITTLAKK
C8 TRAIL sens: viability loss with TRAIL in NB7+C8 cells, primary screen, TRAIL sensitizer project, cell-based, ATPlite luminescence; inhibition (viability loss, TRAIL sensitization), % at 10 µM; hit rate 1% among 360,000;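 active = compounds causing at least 50% loss of cell viability in the single-dose screen, relative to plate controls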
SENP7 block: SENP7 protease inhibitors, primary screen, biochemical, luminescence, uHTS; Sentrin-specific protease 7 (Homo sapiens), Q9BQF6; recombinant SENP7, Z-RLRGG-aminoluciferin luminescence, 40 min; inhibition, % at 5 µM; hit rate 1.5% among 330,000;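 active = inhibition above about 50% at the single test dose, limit read from the data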
SENP6 inh: SENP6 protease inhibitors, primary screen, biochemical, luminescence, uHTS; AID 2599, 2010; inhibition, % at 10 µM; Sentrin-specific protease 6 (Homo sapiens), Q9GZR1; hit rate 1.8% among 330,000; Recombinant SENP6 catalytic domain, aminoluciferin luminescence;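 active = inhibition above about 50% at the single tested dose, limit read from the data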
Target sequence (Q9GZR1 628-1112 limits assumed): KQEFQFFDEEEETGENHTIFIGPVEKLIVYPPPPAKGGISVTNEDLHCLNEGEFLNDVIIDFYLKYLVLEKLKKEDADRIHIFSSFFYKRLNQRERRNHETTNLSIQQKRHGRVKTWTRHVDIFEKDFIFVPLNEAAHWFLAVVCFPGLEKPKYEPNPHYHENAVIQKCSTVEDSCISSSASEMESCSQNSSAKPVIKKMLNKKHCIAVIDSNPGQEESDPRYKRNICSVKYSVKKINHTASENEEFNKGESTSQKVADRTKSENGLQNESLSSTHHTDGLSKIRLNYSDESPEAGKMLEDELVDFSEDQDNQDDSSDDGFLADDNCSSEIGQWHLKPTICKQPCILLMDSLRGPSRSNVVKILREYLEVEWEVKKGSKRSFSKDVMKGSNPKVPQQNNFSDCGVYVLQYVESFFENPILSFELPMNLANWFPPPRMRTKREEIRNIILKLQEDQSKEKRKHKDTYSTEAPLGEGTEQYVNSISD
SENP8 block-2: human SENP8 protease inhibitors, primary screen, biochemical, fluorescence, Nedd8 protein substrate, uHTS | hit rate 0.64% among 360,000 | recombinant SENP8 | inhibition, % at 20 µM | AID 602440, 2012; in the data active = inhibition mostly above about 40%, no sharp cut-off; inactive = mostly below about 27%
PPC-1 tox: cytotoxicity in PPC-1 cells, confirmation, cytotoxicity control for TRAIL apoptosis potentiator project, cell-based, ATP content luminescence; shares compounds with PPC-1+TRAIL kill; PPC-1 viability, ATPlite luminescence, overnight; cytotoxicity, % at 5 µM; hit rate 50% among 1,200;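 active = reconfirmed compounds whose average cytotoxicity reaches 50% or more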
Each line names hits and unclear results; the compound was inactive in the other large screens (follow-up assays come after a bar, where shown). An excerpt weighted towards active compounds, which were near 3% of everything screened.

Cc1ccccc1OCc1nnc(SCC(=O)Nc2ccc3nc(SCC(=O)NC(C)(C)C)sc3c2)n1C	none | PPC-1 tox inactive
COc1cc(/C=C(/C(=O)c2cccs2)c2nc3ccccc3[nH]2)ccc1O	none | PPC-1 tox inactive
Cc1ccc(Nc2nc(Oc3ccc(OCc4ccccc4)nn3)nc(N3CCOCC3)n2)cc1	none | PPC-1 tox inactive
Cc1ccc(NC(=O)COC(=O)c2oc3ccccc3c2C)cc1S(=O)(=O)N1CCOCC1	none (no result: PPC-1+TRAIL kill)
Cc1ccc(C2=NS(=O)(=O)N(C)C(C(=O)NCc3ccccn3)=C2)cc1	none (no result: PPC-1+TRAIL kill)
Cc1ccccc1C(=O)Nc1ccc2c(c1)OCO2	none | PPC-1 tox 51.9
S=c1[nH]ncn1/N=C/c1ccc(N2CCOCC2)cc1	PPC-1+TRAIL kill 62, C8 TRAIL sens 51 | PPC-1 tox 64
O=C(Nc1ccc(NC(=O)c2ccco2)nc1)c1cccc(F)c1	none (no result: PPC-1+TRAIL kill)
CC(=O)c1nn(-c2cccc(Br)c2)cc1C(=O)c1ccccc1	none | PPC-1 tox inactive
Cc1oc2ccc(OCc3ccc(F)cc3Cl)cc2c1C(=O)O	none
CCCCN(CC)C(=O)c1cc2cc3ccc(OC)cc3nc2o1	none
O=C(CCN1CCN(CCO)CC1)Nc1ccc(F)c(F)c1	none | PPC-1 tox inactive
CN(C)c1ncnc2c1ncn2C1OC(CO)C(O)C1O (stereo unspecified)	C8 TRAIL sens 69.4 | PPC-1 tox inactive
O=C(CN1C(=O)c2ccccc2S1(=O)=O)c1ccc2c(c1)OCCO2	PPC-1+TRAIL kill 83.5, C8 TRAIL sens 84.5 | PPC-1 tox 82.2
COc1ccc(C(=O)OCC(=O)Nc2cccc(S(=O)(=O)NC3=NCCCCC3)c2)cc1[N+](=O)[O-]	none (no result: PPC-1+TRAIL kill, SENP8 block-1, SENP7 block, SENP6 inh)
CCOC(=O)C1(Cc2ccccc2)C(=O)N(CCCN(C)C)c2ccccc21 (stereo unspecified)	none (no result: PPC-1+TRAIL kill)
CN(C)C(=O)OCc1c(-c2ccccc2)ncc2ccccc12	none (no result: PPC-1+TRAIL kill, C8 TRAIL sens, SENP8 block-2)
C/C(=N\NC(=O)CCc1ccccc1)C1C(=O)c2ccccc2C1=O	none (no result: PPC-1+TRAIL kill)
CCOC(=O)c1nn(-c2ccc3c(c2)OCCO3)cc1O	C8 TRAIL sens 54 | PPC-1 tox inactive
Cn1cc(C(=O)N/N=C/c2c(O)ccc3ccccc23)ccc1=O	none | PPC-1 tox inactive
CCOc1cccc(/C=C/c2cc(C(=O)O)c3ccccc3n2)c1OC	PPC-1+TRAIL kill 70.8, C8 TRAIL sens 75.6 | PPC-1 tox 69.4
COc1ccc(C(=O)Nc2ccccc2C(=O)N/N=C/c2ccncc2)cc1OC	PPC-1+TRAIL kill 95.5, C8 TRAIL sens 94.4 | PPC-1 tox 95.7
C=C(CN(C)C)C(=O)c1cc(C)ccc1C	none (no result: PPC-1+TRAIL kill, SENP8 block-1, SENP7 block, SENP6 inh)
Cc1cc(NC(=O)COC(=O)C2CC(=O)N(c3cccc(C)c3C)C2)no1 (stereo unspecified)	none (no result: PPC-1+TRAIL kill)
CC(=O)N(C)C1=C(N2CCOCC2)C(=O)c2ccccc2C1=O	C8 TRAIL sens 90 | PPC-1 tox inactive
CCc1nc2c(OCc3cccc(Cl)c3)cccn2c1N(C)C(=O)c1ccc(OC)cc1	none (no result: PPC-1+TRAIL kill, SENP8 block-1, SENP7 block, SENP6 inh)
CCOC(=O)C1=C2N(C)c3ccccc3N2CCC1=O	none | PPC-1 tox inactive
CCn1c(CSc2nc3ccccc3n2C)nc2ccccc21	none
CCOC(=O)c1nn(-c2ccc(C)cc2)cc1C(=O)c1ccccc1	C8 TRAIL sens 52.6 | PPC-1 tox inactive
O=C(Cc1cccs1)Nc1ccc(Cl)cc1	none | PPC-1 tox inactive
CCC(C)(C)c1ccc(OCCCC[n+]2cccc(C)c2C)c(C(C)(C)CC)c1	PPC-1+TRAIL kill 62 | PPC-1 tox 58
COc1cc2oc(=O)cc(CN3CCOCC3)c2cc1Cl	none (no result: PPC-1+TRAIL kill, SENP8 block-1, SENP7 block, SENP6 inh)
O=C(CSc1nnc(-c2ccccc2)o1)Nc1ccccc1F	C8 TRAIL sens 59 | PPC-1 tox 51
Cn1c(N)c(C(=O)COC(=O)/C=C/c2cccc(Cl)c2)c(=O)n(C)c1=O	none (no result: PPC-1+TRAIL kill)
COCCNC(=O)CN(C(=O)CCC(=O)Nc1ccccn1)c1cc(C)ccc1C	none (no result: PPC-1+TRAIL kill)
COCCN1CCN(c2cc(-c3ccccc3)nc3cc(-c4cccc(F)c4)nn23)CC1	none | PPC-1 tox inactive
Clc1ccc(CSc2nc3ccncc3[nH]2)cc1	PPC-1+TRAIL kill 93.8, C8 TRAIL sens 92.4 | PPC-1 tox 93.0
CCOc1ccc2nc(NC(=O)c3cnc(C)cn3)sc2c1	none
Cc1ccccc1Cn1nnc(-c2ccc(C(=O)O)cc2)n1	none
Cn1c(O)c(C=Nc2ccc(N3CCOCC3)cc2)c(=O)n(C)c1=S	none (no result: SENP8 block-1, SENP7 block, SENP6 inh)
Cc1ccc(NC(=O)Cn2cccc2)c(Br)c1	none
Cc1nc(N)nc(N)c1/C=C/C(C)(C)c1ccc(Cl)cc1	PPC-1+TRAIL kill 51, C8 TRAIL sens 76 (no result: SENP8 block-1, SENP7 block, SENP6 inh) | PPC-1 tox inactive
O=c1c2cccc3c2c(nn1CN1CCOCC1)-c1ccccc1-3	none
O=C(c1ccc(CSc2nc3ccncc3[nH]2)cc1)N1CCCCCC1	PPC-1+TRAIL kill 80.8, C8 TRAIL sens 81.2 | PPC-1 tox 83.4
COc1ccc(/C=C(\C#N)C(=O)N2COCC2(C)C)cc1	none (no result: PPC-1+TRAIL kill)
O=C(c1ccc(N2CCCCC2)c([N+](=O)[O-])c1)N1CCOCC1	none
Clc1ccc(OCc2nc3ccccc3[nH]2)cc1	SENP8 block-1 56, SENP7 block 82, SENP6 inh 72 | PPC-1 tox inactive
COc1ccc(-c2nc3ccccc3s2)cc1	PPC-1+TRAIL kill 59.8, C8 TRAIL sens 84.1 (no result: SENP8 block-1, SENP7 block, SENP6 inh) | PPC-1 tox 60.9
Cc1csc(NC(=O)C2CCN(S(=O)(=O)c3cccs3)CC2)n1	none
O=C(NCCCN1CCCC1)c1[nH]c(C(F)(F)F)nc1-c1ccccc1	none (no result: PPC-1+TRAIL kill, SENP8 block-1, SENP7 block, SENP6 inh)
O=C1c2cccc3c([N+](=O)[O-])ccc(c23)C(=O)N1Cc1cccnc1	none (no result: SENP8 block-1, SENP7 block, SENP6 inh) | PPC-1 tox inactive
COc1ccc(OC)c(C(=O)c2ccc(C(=O)Nc3ccc4ccccc4c3)cc2)c1	none
CCCn1nnc2ccccc2c1=O	none
O=C(Cc1cccs1)NCc1ccco1	none | PPC-1 tox inactive
N#Cc1ccc(CC(=O)c2ccccc2)[nH]c1=O	none (no result: PPC-1+TRAIL kill, SENP8 block-1, SENP7 block, SENP6 inh)
